Experimental findings from ChEMBL document CHEMBL1961873, “Compounds: GSK PKIS; Assays: Nanosyn kinase panel” (2012) are described below.

Assay [1] concerns the target T1, Serine/threonine-protein kinase D2 (Homo sapiens) (UniProt Q9BZL6).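 Further: mean value of PRKD2 inhibition, from the GSK PKIS screening panel.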
T1 sequence (whole entry): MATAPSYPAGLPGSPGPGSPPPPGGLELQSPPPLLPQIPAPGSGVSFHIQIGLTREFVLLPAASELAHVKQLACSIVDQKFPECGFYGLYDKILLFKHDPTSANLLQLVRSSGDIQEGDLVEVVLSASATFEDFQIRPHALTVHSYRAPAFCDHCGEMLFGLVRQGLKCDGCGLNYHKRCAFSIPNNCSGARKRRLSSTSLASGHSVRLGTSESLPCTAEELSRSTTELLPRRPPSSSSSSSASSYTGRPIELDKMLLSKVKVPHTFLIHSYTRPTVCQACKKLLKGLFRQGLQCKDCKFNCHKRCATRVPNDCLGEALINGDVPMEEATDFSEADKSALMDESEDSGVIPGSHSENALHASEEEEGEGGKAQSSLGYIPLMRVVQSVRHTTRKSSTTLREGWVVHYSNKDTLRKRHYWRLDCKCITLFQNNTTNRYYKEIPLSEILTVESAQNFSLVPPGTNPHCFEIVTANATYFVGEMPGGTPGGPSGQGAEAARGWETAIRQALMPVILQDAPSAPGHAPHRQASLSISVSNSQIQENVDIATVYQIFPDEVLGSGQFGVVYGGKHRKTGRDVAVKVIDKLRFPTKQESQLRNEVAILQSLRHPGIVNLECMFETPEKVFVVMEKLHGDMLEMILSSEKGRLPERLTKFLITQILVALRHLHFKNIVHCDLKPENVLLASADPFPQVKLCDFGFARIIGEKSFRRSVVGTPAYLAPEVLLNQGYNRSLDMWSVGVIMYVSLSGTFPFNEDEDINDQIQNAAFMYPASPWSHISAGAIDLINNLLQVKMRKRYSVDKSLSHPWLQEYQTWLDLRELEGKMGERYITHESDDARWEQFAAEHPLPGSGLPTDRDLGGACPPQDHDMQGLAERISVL
The settings on record: at 1 µM.

Assay [2] addresses T2, Serine/threonine-protein kinase D3 (Homo sapiens) (UniProt O94806).
T2 sequence (whole entry): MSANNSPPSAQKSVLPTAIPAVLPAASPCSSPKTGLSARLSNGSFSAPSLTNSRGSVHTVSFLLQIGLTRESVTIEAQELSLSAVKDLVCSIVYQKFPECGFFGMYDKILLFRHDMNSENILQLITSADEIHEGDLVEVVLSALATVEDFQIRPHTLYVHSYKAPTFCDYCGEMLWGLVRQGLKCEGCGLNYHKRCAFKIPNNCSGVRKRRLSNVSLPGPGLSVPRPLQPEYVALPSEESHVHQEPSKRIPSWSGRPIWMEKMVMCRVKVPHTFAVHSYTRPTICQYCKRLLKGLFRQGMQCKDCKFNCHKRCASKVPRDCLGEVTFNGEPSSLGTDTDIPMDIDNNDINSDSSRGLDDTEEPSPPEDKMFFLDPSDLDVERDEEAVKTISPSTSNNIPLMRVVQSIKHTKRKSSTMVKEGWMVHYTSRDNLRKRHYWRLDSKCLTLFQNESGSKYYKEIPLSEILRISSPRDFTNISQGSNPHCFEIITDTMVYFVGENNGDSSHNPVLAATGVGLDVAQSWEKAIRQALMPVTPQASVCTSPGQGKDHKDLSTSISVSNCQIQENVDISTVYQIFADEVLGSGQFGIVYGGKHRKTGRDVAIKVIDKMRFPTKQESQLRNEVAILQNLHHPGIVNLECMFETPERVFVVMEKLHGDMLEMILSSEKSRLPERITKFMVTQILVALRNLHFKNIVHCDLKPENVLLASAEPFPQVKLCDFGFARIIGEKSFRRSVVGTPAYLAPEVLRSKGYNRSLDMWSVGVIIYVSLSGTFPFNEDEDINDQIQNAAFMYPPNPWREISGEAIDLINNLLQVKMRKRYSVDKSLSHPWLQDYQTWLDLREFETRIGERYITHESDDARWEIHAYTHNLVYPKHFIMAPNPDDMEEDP
The following applies: at 0.1 µM.

Assay [3] deals with T2, Serine/threonine-protein kinase D3 (Homo sapiens). The following applies: at 1 µM.
The target of assay [4] is T3, cGMP-dependent protein kinase 1 (Homo sapiens) (UniProt Q13976).
T3 sequence (whole entry): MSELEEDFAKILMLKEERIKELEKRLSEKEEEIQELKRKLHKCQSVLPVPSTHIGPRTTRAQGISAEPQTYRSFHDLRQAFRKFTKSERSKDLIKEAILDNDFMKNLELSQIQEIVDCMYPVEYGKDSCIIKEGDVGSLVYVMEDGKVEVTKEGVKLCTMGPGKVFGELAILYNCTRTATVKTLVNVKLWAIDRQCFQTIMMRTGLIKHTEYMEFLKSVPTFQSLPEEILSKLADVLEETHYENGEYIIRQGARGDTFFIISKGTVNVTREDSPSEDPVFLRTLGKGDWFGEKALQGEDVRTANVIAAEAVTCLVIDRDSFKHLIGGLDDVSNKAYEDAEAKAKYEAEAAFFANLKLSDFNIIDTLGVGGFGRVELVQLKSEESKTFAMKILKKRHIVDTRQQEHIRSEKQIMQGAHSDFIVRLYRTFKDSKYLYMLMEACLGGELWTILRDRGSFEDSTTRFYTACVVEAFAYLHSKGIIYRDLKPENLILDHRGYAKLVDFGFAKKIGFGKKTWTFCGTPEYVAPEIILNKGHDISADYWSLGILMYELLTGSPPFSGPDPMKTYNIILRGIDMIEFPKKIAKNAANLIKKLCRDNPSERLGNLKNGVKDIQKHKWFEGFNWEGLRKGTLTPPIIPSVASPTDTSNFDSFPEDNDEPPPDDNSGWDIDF
The following applies: at 0.1 µM.

In assay [5] the target is T3, cGMP-dependent protein kinase 1 (Homo sapiens). The settings on record: at 1 µM.
In assay [6] the target is T4, cGMP-dependent protein kinase 2 (Homo sapiens) (UniProt Q13237).
T4 sequence (whole entry): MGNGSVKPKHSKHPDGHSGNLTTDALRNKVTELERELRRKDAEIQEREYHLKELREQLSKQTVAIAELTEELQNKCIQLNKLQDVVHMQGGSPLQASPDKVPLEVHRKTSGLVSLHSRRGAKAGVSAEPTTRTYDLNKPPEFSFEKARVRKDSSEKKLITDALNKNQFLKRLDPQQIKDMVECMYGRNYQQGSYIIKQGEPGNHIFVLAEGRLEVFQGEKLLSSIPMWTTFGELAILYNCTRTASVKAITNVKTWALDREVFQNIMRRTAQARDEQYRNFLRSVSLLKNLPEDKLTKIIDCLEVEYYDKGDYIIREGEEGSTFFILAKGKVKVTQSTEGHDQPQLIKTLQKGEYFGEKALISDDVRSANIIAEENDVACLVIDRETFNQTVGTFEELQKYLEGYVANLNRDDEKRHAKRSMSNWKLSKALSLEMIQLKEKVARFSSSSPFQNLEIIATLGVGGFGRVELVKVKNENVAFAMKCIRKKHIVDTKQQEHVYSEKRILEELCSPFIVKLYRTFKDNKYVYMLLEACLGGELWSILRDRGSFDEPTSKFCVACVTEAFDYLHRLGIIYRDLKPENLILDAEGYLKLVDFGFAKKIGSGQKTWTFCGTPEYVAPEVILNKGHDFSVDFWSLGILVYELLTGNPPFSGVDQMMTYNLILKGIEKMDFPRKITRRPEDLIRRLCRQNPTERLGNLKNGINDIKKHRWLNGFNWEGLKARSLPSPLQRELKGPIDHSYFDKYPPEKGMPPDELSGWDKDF
The following applies: at 0.1 µM.

In assay [7] the target is T4, cGMP-dependent protein kinase 2 (Homo sapiens). The following applies: at 1 µM.
Assay [8] concerns the target T5, cAMP-dependent protein kinase catalytic subunit PRKX (Homo sapiens) (UniProt P51817).
T5 sequence (whole entry): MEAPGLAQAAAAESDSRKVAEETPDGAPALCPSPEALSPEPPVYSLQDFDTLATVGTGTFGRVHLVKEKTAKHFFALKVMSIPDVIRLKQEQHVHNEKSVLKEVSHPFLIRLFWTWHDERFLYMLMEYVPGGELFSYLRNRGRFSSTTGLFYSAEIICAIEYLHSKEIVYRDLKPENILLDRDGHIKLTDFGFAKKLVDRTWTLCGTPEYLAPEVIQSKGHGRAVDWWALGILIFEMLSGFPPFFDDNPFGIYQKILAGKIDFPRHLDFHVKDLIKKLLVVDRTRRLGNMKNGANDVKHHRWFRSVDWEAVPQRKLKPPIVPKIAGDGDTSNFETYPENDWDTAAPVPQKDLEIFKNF
The following applies: at 0.1 µM.

The target in assay [9] is T5, cAMP-dependent protein kinase catalytic subunit PRKX (Homo sapiens). The settings on record: at 1 µM.
The target in assay [10] is Rho-associated protein kinase 1 (Homo sapiens) (UniProt Q13464). The following applies: at 0.1 µM.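 Further: values are mean percent inhibition of ROCK1.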
Chain of Rho-associated protein kinase 1 (Homo sapiens) (Q13464 2-1354 limits assumed): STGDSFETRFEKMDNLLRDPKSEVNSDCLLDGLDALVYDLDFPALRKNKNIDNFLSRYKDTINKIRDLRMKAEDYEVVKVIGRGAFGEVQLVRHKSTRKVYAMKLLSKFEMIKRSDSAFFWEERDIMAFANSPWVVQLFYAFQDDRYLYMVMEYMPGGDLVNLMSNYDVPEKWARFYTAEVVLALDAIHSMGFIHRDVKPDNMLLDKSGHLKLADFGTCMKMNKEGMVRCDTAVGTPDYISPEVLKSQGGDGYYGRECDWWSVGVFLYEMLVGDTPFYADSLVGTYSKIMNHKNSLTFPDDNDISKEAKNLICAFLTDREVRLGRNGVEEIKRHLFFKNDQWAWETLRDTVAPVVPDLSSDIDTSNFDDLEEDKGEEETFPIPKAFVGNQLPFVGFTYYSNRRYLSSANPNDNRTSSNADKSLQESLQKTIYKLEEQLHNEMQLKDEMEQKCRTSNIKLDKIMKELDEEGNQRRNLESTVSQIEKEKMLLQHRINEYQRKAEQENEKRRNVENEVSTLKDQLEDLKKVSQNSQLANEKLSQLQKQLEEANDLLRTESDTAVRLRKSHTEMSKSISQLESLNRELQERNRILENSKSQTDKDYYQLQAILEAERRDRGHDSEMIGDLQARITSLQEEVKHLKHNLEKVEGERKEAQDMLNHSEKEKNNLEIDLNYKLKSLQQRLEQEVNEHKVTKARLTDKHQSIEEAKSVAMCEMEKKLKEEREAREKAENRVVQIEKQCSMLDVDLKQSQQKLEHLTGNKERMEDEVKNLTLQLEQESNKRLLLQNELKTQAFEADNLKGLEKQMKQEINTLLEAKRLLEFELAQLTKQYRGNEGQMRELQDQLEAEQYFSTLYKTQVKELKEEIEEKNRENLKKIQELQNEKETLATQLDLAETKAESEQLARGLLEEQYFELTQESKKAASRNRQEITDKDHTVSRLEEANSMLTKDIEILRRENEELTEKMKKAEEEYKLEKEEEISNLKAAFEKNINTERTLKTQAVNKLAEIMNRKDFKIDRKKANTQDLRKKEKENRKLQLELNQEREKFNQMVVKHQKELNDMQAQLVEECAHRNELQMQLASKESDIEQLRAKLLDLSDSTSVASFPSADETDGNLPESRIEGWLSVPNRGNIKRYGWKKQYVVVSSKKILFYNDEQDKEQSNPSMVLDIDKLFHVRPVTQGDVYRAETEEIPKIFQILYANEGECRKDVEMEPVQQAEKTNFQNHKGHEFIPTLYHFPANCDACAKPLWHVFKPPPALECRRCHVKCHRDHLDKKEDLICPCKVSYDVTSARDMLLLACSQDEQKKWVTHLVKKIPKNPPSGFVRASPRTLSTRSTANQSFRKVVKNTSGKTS

Broadly, the inhibition is the change of the read-out against control, counted positive when it falls. `NS(=O)(=O)c1ccc(N/C=C2\C(=O)Nc3ccc4ncsc4c32)cc1`: the inhibition in assay [1] is 58.2%; in assay [2], 13.7%; in assay [3], 54.2%; in [4], 4.89%; in assay [5] it was 16.7%; in assay [6] it was 9.85%. In addition, the inhibition in assay [7] amounted to 47.9%; in assay [8], 2.57%; in assay [9], 6.55%; in assay [10], 6.26%.

As to `CCn1c(-c2nonc2N)nc2c(C#CCN)ncc(OCCCN)c21`, the inhibition is 0.48% in [1]; -2.29% in [2]; -1.06% in [3]; 8.62% in assay [4]; 38% in assay [5]; 37.1% in [6]. Also, the inhibition in [7] was 74.6%; in assay [8], 4.23%; in [9] it was 18.9%; in assay [10], 7.73%.

Consider `Nc1nonc1-c1nc2cnccc2n1C1CCCCC1`, for which the inhibition was 4.59% in assay [1]; -1.73% in assay [2]; 2.27% in [3]; 14.4% in assay [4]; 61.2% in assay [5]; 41.1% in assay [6]. Besides, the inhibition in assay [7] came to 80.9%; in assay [8], 3.71%; in [9], 21.7%; in [10] it was 31%.

Regarding `Fc1ccc(-c2ncn(C3CCNCC3)c2-c2ccnc(Oc3ccccc3)n2)cc1`, the inhibition was 4.29% in [1]; -1.84% in assay [2]; 2.37% in [3]; 0.84% in assay [4]; 0.86% in assay [5]; 0.69% in assay [6]. Also, the inhibition in assay [7] stood at 0.2%; in [8] it was 1.64%; in assay [9], 1.63%; in assay [10] it was 0.65%.

In the case of `NS(=O)(=O)c1ccc(-c2ccc3c(NC(=O)C4CC4)n[nH]c3c2)cc1`, the inhibition in [1] was determined as 0.5%; in [2], 1.37%; in [3] it was 0.5%; in assay [4] it was 0.62%; in assay [5], 1.57%; in assay [6], 1.04%. For the same molecule, the inhibition is 3.29% in assay [7], 1.26% in [8], -1.16% in [9] and 1.11% in [10].

Regarding `COc1cccc(COc2cc(-n3cnc4ccccc43)sc2C(N)=O)c1`, the inhibition in [1] is 0.96%; in [2], 0.24%; in [3], 0.32%; in assay [4] it was 0.58%; in [5], -0.92%; in [6] it was 1.93%. The inhibition in assay [7] was -0.04%; in [8], 1.72%; in [9] it was 1.42%; in [10], -0.06%.

As for `Cc1cc(-c2ccco2)cc(C)c1/C=C/c1cncc(-c2nn[nH]n2)c1`, the inhibition in assay [1] was 2.37%; in [2], 2.09%; in assay [3], 1.22%; in assay [4], -0.2%; in [5] it was -0.46%; in [6], 0.23%. Also, the inhibition in [7] was -1.21%; in assay [8], 0.69%; in [9], -0.08%; in assay [10] it was 0.84%.
